From PubChem BioAssay AID652197 (Broad Institute, 2013)
Screen size: about 340,000 compounds; about 500 (0.15%) were called active. This is one part of a sample in which actives are shown more often than they occur. Unmarked numbers belong to inactive results.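 How the source made its calls: active means mean replicate inhibition of at least 30%, or all replicates individually reaching that 30% level; inactive means mean below 30% and not every replicate reaching it.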

These compounds were tested against Endoplasmic reticulum aminopeptidase 1 (Homo sapiens) (UniProt Q9NZ08) (assay: inhibition of ERAP1 peptide trimming enzyme – biochemical, single point, plate reader, primary screen (AID 652197;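 further: 0% = neutral control wells and 100% = L-leucinethiol positive control wells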)). Conditions: recombinant ERAP1, Leu-AMC fluorescence, 60 min; at 10.7 µM; active compounds read high.
Chain of Endoplasmic reticulum aminopeptidase 1 (Homo sapiens) (Q9NZ08 whole entry, looked up): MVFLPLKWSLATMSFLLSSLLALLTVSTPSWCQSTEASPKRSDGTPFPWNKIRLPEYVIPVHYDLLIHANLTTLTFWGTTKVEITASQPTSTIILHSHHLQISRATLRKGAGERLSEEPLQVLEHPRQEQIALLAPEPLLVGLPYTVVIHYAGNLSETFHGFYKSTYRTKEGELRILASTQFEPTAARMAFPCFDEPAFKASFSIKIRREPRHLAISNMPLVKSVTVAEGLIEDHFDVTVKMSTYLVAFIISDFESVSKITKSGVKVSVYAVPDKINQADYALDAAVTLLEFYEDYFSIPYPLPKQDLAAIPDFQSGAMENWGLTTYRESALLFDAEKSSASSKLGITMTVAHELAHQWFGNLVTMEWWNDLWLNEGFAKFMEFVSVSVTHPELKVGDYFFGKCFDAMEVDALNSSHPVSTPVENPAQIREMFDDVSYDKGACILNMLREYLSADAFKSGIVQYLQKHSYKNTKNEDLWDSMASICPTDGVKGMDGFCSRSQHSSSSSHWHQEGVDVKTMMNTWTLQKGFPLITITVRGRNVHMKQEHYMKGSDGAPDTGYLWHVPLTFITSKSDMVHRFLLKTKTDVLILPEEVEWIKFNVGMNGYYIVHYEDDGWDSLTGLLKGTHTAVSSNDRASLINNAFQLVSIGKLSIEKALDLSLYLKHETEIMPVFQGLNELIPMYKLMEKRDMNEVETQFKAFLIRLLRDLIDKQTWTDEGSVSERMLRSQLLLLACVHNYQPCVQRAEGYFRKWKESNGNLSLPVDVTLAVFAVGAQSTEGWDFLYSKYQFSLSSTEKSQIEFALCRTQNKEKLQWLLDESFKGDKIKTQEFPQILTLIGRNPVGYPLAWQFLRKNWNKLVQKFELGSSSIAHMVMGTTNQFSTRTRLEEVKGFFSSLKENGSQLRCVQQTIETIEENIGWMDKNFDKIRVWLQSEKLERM
In the case of `Nc1nc2c(ncn2[C@@H]2O[C@H](C(=O)N[C@H](Cc3ccccc3)C(=O)NCC3CCCCC3)[C@@H](O)[C@H]2O)c(=O)[nH]1`, the inhibition is reported as 2.44%. Work on `COc1ccc(C#Cc2cnc3c(c2)C(=O)N([C@H](C)CO)C[C@@H](C)[C@@H](CN(C)C(=O)CN(C)C)O3)cc1` yielded an inhibition of 6.88%. For `COc1cccc(-c2ccc([C@@H]3[C@@H](CO)N4C(=O)CN(C(=O)C5CCCCC5)C[C@H]34)cc2)c1`, the inhibition was -0.992%. With `Cc1c(C)c2c(OCC(=O)NCCCO)cc3c(c2oc1=O)CCC(C)(C)O3` the inhibition was 1.62%. `O=C(OCC(=O)N1CCN(C(=O)c2ccco2)CC1)c1ccc(Cl)c(Cl)c1` gave an inhibition of 0.999%. `CS(=O)(=O)Nc1ccc2c(c1)[C@H]1C[C@H](CC(=O)NC3CCCC3)O[C@@H](CO)[C@H]1O2` showed an inhibition of -1.31%. With `Cc1noc(C)c1NC(=O)Nc1ccc2c(c1)C(=O)N([C@H](C)CO)C[C@H](C)[C@@H](CN(C)S(C)(=O)=O)OCCCC[C@H](C)O2` the inhibition was -4.94%. In the case of `CNC(=O)C[C@H]1CC[C@@H]2[C@H](COc3ccc(NC(=O)Nc4ccc(F)c(F)c4)cc3C(=O)N2C)O1`, the inhibition is reported as 0.113%. Compound `C[C@@H]1CCCCO[C@@H](CN(C)Cc2ccc3c(c2)OCO3)[C@@H](C)CN([C@@H](C)CO)C(=O)c2cc(NC(=O)C3CCCCC3)ccc2O1` has an inhibition of -1.88%. For `O=C(NC1Cc2ccccc2C1)[C@H]1[C@H](CO)[C@H]2Cn3c(ccc(C4=CCCCC4)c3=O)[C@H]2N1CC1CC1`, the inhibition was -5.27%. In the case of `Cc1cccn2c(=O)c3cc(C(=O)NCCN4CCOCC4)c(=N)n(Cc4cccnc4)c3nc12`, the inhibition is reported as 54.5% (active). For `Cc1noc(C)c1NC(=O)N(C)C[C@@H]1OCCCC[C@H](C)Oc2ccc(NS(=O)(=O)c3c(C)noc3C)cc2C(=O)N([C@@H](C)CO)C[C@@H]1C`, the inhibition was -2.92%. Work on `CN1CCCc2nc(-c3ccccc3)ccc21` yielded an inhibition of 0.84%. `COc1ccc(C(=O)Nc2ccc3c(c2)C(=O)N(C)C[C@@H](OC)[C@H](C)CN(C(C)=O)[C@@H](C)CO3)cc1` was tested, and the inhibition was 2.42%. `COc1ccc2c3c(n(C)c2c1)[C@H](CO)N(C(=O)NC(C)C)CC31CCN(C(=O)NC(C)C)CC1` showed an inhibition of -0.444%. Work on `C[C@@H]1CCCCO[C@H](CN(C)C(=O)c2ccccc2)[C@H](C)CN([C@@H](C)CO)C(=O)c2cc(NC(=O)Nc3ccc4c(c3)OCO4)ccc2O1` yielded an inhibition of -5.55%. `C#Cc1ccc([C@H]2C=C(C(=O)O)O[C@@H](OCC)[C@@H]2CCCO)cc1` was tested, and the inhibition was -6.5%. `O=C(C[C@@H]1CC[C@@H]2[C@H](COC[C@H](O)CN2C(=O)c2ccncc2)O1)NCc1cc(F)cc(F)c1` was tested, and the inhibition was -4.11%. For `O=C(Nc1cccc([N+](=O)[O-])c1)Nn1cnnc1`, the inhibition was -4.32%. `O=C(CN1C(=O)NC2(CCCCC2)C1=O)N1CCN(C(=O)c2cccs2)CC1` was tested, and the inhibition was 37.4% (active). Work on `CO[C@@H]1CN(C)C(=O)c2cc(NC(=O)C3CCOCC3)ccc2OC[C@@H](C)NC[C@@H]1C` yielded an inhibition of 1.93%. Compound `O=C(Cc1ccccc1)N1CC[C@@H]2[C@H](CO)Nc3ccc(-c4ccccc4)cc3[C@@H]21` has an inhibition of 4.96%. With `Cc1ccc(S(=O)(=O)Nc2ccc3c(c2)C(=O)N([C@@H](C)CO)C[C@@H](C)[C@H](CN(C)Cc2ccc(Cl)c(Cl)c2)OCCCC[C@@H](C)O3)cc1` the inhibition was 0.461%. `CCC(=O)N[C@H]1CC[C@@H](CC(=O)NCC2CC2)O[C@@H]1CO` was tested, and the inhibition was -1.77%. In the case of `COc1ccc2sc(-c3ccc(N(C)C)cc3)c(C#CCO)c2c1`, the inhibition is reported as 0.776%.
